The target in experiment [1] is Progesterone receptor (Homo sapiens) (UniProt P06401). Put plainly: qHTS assay to identify small molecule agonists of the progesterone receptor (PR) signaling pathway (AID 1346784; calls by dose curve; also: nearly all actives have a fitted effect of over 30% in size). A digest of the protocol:
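PR-UAS-bla HEK 293T cells (beta-lactamase reporter under UAS) in 2% charcoal-stripped FBS, dosed with 23 nL compound after 6 hr, incubated 16hr at 37C. LiveBLAzer B/G FRET substrate added, fluorescence read after 2 hours.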
(Quantitative high-throughput screening tests each substance at several concentrations.)

For experiment [2] the target is unchanged. Put plainly: qHTS assay to identify small molecule antagonists of the progesterone receptor (PR) signaling pathway (AID 1346795; active = well fitted inhibition curve with a large enough effect in the signal ratio in the repeat runs, not every such curve was filed as active; the % refers to the signal ratio). The gist of the method:
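PR-UAS-bla HEK293T cells with beta-lactamase reporter under UAS control, in 2% charcoal-stripped FBS, treated with compounds plus 1 nM promegestone (R5020, final) for 16 hr at 37C. Read-out: FRET beta-lactamase substrate fluorescence after 2 hr at room temperature.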

Experiment [3] in a line: qHTS assay to identify small molecule antagonists of the progesterone receptor (PR) signaling pathway - cell viability counter screen (AID 1346798). Also: series mostly up to about 92 µM; nearly all actives have a fitted effect of over 50% in size. A digest of the protocol: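 PR-UAS-bla HEK293T cells, 3,000/well in 2% charcoal-stripped FBS medium, dosed with compounds plus R5020 agonist and incubated 16 h at 37C. Viability then measured in the same wells by CellTiter-Glo luminescence after 30 min at RT.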

Experiment [4] is described as follows: qHTS assay to identify small molecule agonists of the progesterone receptor (PR) signaling pathway - cell viability counter screen (AID 1346799; calls by dose curve; also: nearly all actives have a fitted effect of over 45% in size). The gist of the method: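 Counter screen in the PR-UAS-bla HEK293T wells (2% charcoal-stripped FBS, 16 h compound exposure at 37 C) after the bla read. CellTiter-Glo added, 30 min at room temperature, luminescence read as cell viability.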

Experiment [5] in a line: qHTS assay to identify small molecule antagonists of the TGF-beta/Smad signaling pathway - cell viability counter screen (AID 1346824). Also: nearly all actives have a fitted effect of over 50% in size. A digest of the protocol: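 SBE-bla HEK 293T cells were plated overnight at 37 C, then given compounds in DMSO plus TGF-beta1 (added as 0.25 ng/mL solution) for 5 hr. After the bla read, CellTiter-Glo was added to the same wells and luminescence read after 30 min at room temperature.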

A short description of experiment [6]: qHTS assay to identify small molecule agonists of the TGF-beta/Smad signaling pathway - cell viability counter screen (AID 1346829). Also: top concentration of the series differs between compounds; nearly all actives have a fitted effect of over 45% in size. The gist of the method:
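HEK 293T SBE-bla line, 5 hr compound exposure at 37 C, multiplexed CellTiter-Glo viability read by luminescence.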

The nature of experiment [7]: qHTS assay to identify small molecule agonists of the TGF-beta/Smad signaling pathway (AID 1346859; active = well fitted activation curve with a large enough effect in the signal ratio in the repeat runs, not every such curve was filed as active; the % refers to the signal ratio; also: series mostly up to about 77 µM). A digest of the protocol: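 SBE-bla HEK293T cells plated overnight, then compound exposure for 5 h at 37 C. Beta-lactamase reporter read with LiveBLAzer B/G FRET substrate after 2 h at room temperature, fluorescence at 405 nm excitation, 460/530 nm emission.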
For experiment [8], the target named is Thyrotropin-releasing hormone receptor (Homo sapiens) (UniProt P34981). In words: qHTS assay to identify small molecule antagonists of the thyrotropin-releasing hormone receptor (TRHR) signaling pathway (AID 1346877; active = well fitted inhibition curve with a large enough effect in the repeat runs, not every such curve was filed as active; also: series mostly up to about 51 µM). A digest of the protocol:
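Kinetic fluorescence (3 min, 1 s resolution) following stimulation with TRH at 1 nM final; HEK293 cells bearing human TRHR; 5 min compound preincubation at RT; concentration-response over 15 points, triplicates.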

For experiment [9] the target is unchanged. Put plainly: qHTS assay to identify small molecule agonists of the thyrotropin-releasing hormone receptor (TRHR) signaling pathway (AID 1346891; calls by dose curve; also: series mostly up to about 58 µM). The gist of the method: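 HEK293 cells expressing TRHR plated 18 h at 37 C/5% CO2, calcium dye-loaded 2 h at 37 C, then compound added (agonist mode); kinetic calcium fluorescence read 3 min at 1 s intervals; 15 concentrations in triplicate.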

The nature of experiment [10]: Human pregnane X receptor (PXR) small molecule agonists, qHTS cell viability counter screen (AID 1346977). Also: nearly all actives have a fitted effect of over 50% in size. Also: potency is read from the fitted curve at half-maximal effect. A digest of the protocol: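 PXR-Luc HepG2 cells (2,000/well, 5% charcoal-stripped FBS) preincubated 5 hr, then exposed to compounds 24 hr at 37 C. Viability read in the same wells by CellTiter-Fluor fluorescence, reagent added at 23 hr, 1 hr incubation.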
Experiment [11] is described as follows: Caspase-3/7 induction in HepG2 cells by small molecules, qHTS assay (AID 1346978). Also: nearly all actives have a fitted effect of over 15% in size. A digest of the protocol: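 Wild-type HepG2 cells (2,000/well) were settled 5 h at 37 C, 5% CO2, then exposed to compounds in DMSO for 17 h. Caspase-3/7 activity was read by luminescence 30 min after adding Caspase-Glo 3/7 reagent at room temperature.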
The nature of experiment [12]: Caspase-3/7 induction in CHO-K1 cells by small molecules, qHTS cell viability counter screen (AID 1346979). Also: nearly all actives have a fitted effect of over 35% in size. Also: potency is read from the fitted curve at half-maximal effect. A digest of the protocol: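 Wild-type CHO-K1 cells (1,500/well) treated with compound after 5 h plating; after 16 h at 37C, viability read as CellTiter-Fluor fluorescence following 1 h reagent incubation, in the same wells as the caspase read.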
Experiment [13] is described as follows: Caspase-3/7 induction in CHO-K1 cells by small molecules, qHTS assay (AID 1346980). Also: nearly all actives have a fitted effect of over 15% in size. The gist of the method: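 Wild-type cells were seeded at 1,500 per well and settled 5 hr at 37 C, 5% CO2, then exposed to DMSO-dissolved compounds for 17 hr. Caspase-Glo 3/7 reagent was added, and luminescence was read after 30min at room temperature.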
Experiment [14] in a line: Caspase-3/7 induction in HepG2 cells by small molecules, qHTS cell viability counter screen (AID 1346981). Also: nearly all actives have a fitted effect of over 30% in size. Also: potency is read from the fitted curve at half-maximal effect. The gist of the method: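 In this quantitative HTS counter screen, compounds delivered in DMSO were left on unmodified HepG2 cells for 16 hr at 37 C. Viability was then determined fluorometrically with CellTiter-Fluor, in parallel with caspase-3/7 induction in the same wells.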

The target of experiment [15] is Nuclear receptor subfamily 1 group I member 2 (Homo sapiens) (UniProt O75469). Put plainly: Human pregnane X receptor (PXR) small molecule agonists, qHTS assay (AID 1346982). Also: nearly all actives have a fitted effect of over 35% in size. Also: potency is read from the fitted curve at half-maximal effect. A digest of the protocol:
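Reporter HepG2 cells expressing PXR-Luc are cultured in charcoal-stripped FBS (5%), treated with compounds for 24 hr at 37 C, and assayed by ONE-Glo luminescence after 30 min at room temperature.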

In experiment [16] the target is Cytochrome P450 2D6 (Homo sapiens) (UniProt P10635). Put plainly: Cytochrome P450 Family 2 Subfamily D Member 6 (CYP2D6) small molecule antagonists: luciferase reporter qHTS assay (AID 1671196). Also: series mostly up to about 120 µM; nearly all actives have a fitted effect of over 50% in size. A digest of the protocol:
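Test chemicals meet CYP2D6 plus proluciferin substrate (10 min, RT); NADPH regenerating solution then drives turnover for 1 h. Detection reagent halts the reaction; luminescence measured after 20 min.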
Background: In a reporter assay the amount or activity of a reporter protein is the signal.

The target in experiment [17] is Cytochrome P450 2C19 (Homo sapiens) (UniProt P33261). In words: Cytochrome P450 Family 2 Subfamily C Member 19 (CYP2C19) small molecule antagonists: luciferase reporter qHTS assay (AID 1671197). Also: nearly all actives have a fitted effect of over 65% in size. Also: potency is read from the fitted curve at half-maximal effect. The gist of the method: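 First, compounds are pinned into enzyme-substrate mix and held 10 min at room temperature. Second, NADPH regeneration solution is added and plates incubate 1 h at 37C. Third, detection reagent is added and luminescence read after 20 min.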
Cytochrome P450 2C19 (Homo sapiens), sequence (P33261 whole entry, looked up): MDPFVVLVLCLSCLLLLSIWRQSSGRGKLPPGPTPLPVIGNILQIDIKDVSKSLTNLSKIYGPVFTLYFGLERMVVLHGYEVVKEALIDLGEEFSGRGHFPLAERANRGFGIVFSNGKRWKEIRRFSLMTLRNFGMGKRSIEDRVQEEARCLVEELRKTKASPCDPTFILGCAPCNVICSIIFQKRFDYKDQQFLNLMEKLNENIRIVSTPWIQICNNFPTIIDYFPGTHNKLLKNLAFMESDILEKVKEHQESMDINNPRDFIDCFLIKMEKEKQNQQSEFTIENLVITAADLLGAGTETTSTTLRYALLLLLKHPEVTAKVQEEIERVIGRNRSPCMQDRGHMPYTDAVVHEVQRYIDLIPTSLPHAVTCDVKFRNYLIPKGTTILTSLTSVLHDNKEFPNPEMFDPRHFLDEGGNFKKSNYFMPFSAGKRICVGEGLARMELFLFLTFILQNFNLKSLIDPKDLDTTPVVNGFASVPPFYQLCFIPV

“And” between values parts separate entries of the source, which are not always exact repeats. Equal values may be shown once. Inconclusive results are not listed. Where a structure was tested more than once in an assay, its records may differ in their call. The source made the active and inactive calls. Unless noted, calls follow the shape of the dose curve; as a rule, active = well fitted curve in the direction sought with a large enough effect in the repeat runs; inconclusive = weak or mixed curves; inactive = no such curve, though single readings can be large; an effect the other way counts as inactive or inconclusive.

Progesterone receptor (Homo sapiens), sequence (P06401 whole entry, looked up): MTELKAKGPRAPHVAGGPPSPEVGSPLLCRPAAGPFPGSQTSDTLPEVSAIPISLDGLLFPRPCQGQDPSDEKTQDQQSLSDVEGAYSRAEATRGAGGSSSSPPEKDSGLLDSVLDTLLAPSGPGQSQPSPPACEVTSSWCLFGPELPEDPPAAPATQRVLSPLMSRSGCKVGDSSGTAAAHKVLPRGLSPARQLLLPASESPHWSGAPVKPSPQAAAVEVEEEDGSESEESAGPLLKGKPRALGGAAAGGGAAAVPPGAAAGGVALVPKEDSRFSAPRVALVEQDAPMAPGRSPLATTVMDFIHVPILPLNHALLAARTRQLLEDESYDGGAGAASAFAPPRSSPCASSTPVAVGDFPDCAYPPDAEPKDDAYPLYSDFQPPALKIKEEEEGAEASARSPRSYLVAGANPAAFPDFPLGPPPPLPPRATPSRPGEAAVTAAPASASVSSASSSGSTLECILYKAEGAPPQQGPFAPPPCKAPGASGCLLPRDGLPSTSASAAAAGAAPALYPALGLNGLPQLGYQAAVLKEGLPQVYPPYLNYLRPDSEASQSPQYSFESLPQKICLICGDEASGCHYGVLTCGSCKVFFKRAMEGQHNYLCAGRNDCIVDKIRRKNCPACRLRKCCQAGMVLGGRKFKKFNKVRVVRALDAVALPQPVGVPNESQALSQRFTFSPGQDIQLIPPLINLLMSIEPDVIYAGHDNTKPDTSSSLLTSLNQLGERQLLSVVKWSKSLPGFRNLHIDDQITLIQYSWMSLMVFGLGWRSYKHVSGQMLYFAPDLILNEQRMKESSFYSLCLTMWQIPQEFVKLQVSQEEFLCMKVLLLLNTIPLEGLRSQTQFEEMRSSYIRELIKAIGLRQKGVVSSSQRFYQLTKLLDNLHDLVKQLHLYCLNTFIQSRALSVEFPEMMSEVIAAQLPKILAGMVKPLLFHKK
Cytochrome P450 2D6 (Homo sapiens), sequence (P10635 whole entry, looked up): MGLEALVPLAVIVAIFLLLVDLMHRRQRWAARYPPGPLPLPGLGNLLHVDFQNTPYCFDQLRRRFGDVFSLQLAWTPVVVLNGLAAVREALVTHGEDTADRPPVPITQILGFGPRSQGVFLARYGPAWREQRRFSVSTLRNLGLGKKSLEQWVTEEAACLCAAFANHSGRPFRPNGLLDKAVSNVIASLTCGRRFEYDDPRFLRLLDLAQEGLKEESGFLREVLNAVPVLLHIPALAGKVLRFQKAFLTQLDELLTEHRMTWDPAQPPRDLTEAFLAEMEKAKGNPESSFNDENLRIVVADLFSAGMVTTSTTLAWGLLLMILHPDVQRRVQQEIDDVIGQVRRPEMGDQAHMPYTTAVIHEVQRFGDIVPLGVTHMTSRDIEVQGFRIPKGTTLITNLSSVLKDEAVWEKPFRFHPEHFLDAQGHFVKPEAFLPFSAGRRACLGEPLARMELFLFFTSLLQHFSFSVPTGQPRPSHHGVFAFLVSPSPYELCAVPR
Thyrotropin-releasing hormone receptor (Homo sapiens), sequence (P34981 whole entry, looked up): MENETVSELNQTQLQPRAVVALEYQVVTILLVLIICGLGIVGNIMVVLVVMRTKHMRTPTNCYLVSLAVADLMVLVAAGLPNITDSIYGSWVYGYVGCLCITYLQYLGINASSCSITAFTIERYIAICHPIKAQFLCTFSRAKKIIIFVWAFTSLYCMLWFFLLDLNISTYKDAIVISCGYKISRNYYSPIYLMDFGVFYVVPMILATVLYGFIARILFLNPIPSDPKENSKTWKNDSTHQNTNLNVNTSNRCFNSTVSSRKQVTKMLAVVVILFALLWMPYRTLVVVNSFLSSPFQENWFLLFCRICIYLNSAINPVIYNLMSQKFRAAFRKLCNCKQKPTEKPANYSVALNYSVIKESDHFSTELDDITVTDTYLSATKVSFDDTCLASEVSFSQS
Nuclear receptor subfamily 1 group I member 2 (Homo sapiens), sequence (O75469 whole entry, looked up): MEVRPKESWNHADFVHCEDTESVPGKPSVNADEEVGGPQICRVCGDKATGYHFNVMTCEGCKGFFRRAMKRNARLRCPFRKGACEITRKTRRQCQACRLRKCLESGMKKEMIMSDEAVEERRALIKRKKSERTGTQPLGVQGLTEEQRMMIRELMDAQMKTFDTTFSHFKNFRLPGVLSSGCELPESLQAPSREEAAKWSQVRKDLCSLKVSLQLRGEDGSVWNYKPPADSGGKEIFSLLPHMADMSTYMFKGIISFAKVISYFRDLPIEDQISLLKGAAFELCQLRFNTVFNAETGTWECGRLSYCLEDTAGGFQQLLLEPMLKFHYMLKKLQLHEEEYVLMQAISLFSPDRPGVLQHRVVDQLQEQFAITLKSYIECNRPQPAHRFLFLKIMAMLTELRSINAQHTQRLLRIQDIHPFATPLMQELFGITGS

As for `OC1CCCCC1c1ccccc1` (stereo not drawn), the Potency entry in experiment [1], in experiment [2], in experiment [3], in [4], in [5] and in experiment [10] was “inactive” each time. For the same molecule, the Potency result in [11], in [12], in experiment [14], in [15] and in [16] was “inactive” in each case. The call in [6], in experiment [7], in [8], in experiment [9] and in experiment [13] was inactive. For the same molecule, the Potency in experiment [17] is 79.6 µM (active).
For the molecule `Nc1c2c(nc3ccccc13)CCCC2O` (stereo not drawn), the Potency result in experiment [1], in experiment [2], in experiment [3], in experiment [4], in experiment [5] and in experiment [10] was “inactive” throughout. Further, the Potency result in experiment [11], in experiment [12], in experiment [14], in [15] and in [17] was “inactive” throughout. For the same molecule, the outcome in experiment [6], in experiment [7], in experiment [8] and in experiment [9] was inactive.
As to `COC(=O)CCSCCC(=O)OC`, the Potency entry in experiment [1], in experiment [2], in experiment [3], in experiment [4], in experiment [5] and in experiment [10] was “inactive” each time. Further, the Potency result in experiment [11], in experiment [14], in experiment [15], in experiment [16] and in [17] was “inactive” in each case. For the same molecule, the call in experiment [6], in experiment [7], in [8], in [9] and in [13] was inactive.
For `CCCCOCCOCCOCCCC`, the Potency entry in [1], in experiment [2], in experiment [3], in experiment [4], in experiment [5] and in experiment [10] was “inactive” throughout. In addition, the Potency entry in [11], in experiment [12], in [14], in experiment [15], in [16] and in [17] was “inactive” throughout. The call in experiment [6], in experiment [7], in experiment [8], in [9] and in [13] was inactive.
Turning to `CC(=O)OC/C=C(\C)CC/C=C(\C)CCC=C(C)C`, the Potency entry in experiment [1], in experiment [2], in experiment [3], in experiment [4], in [5] and in [11] was “inactive” each time. Moreover, the Potency entry in experiment [12] and in experiment [14] was “inactive” in each case. The outcome in experiment [6], in [7], in experiment [9] and in experiment [13] was inactive. Moreover, the Potency is 61.1 µM (active) and inactive in experiment [15]; 20 µM (active) and 71 µM (active) in experiment [17].
`O=S(O)CO`: the Potency result in [1], in experiment [2], in experiment [3], in experiment [4], in [5] and in [11] was “inactive” throughout. For the same molecule, the Potency entry in experiment [12], in [14], in experiment [15], in [16] and in experiment [17] was “inactive” in each case. Also, the result in experiment [6], in experiment [7], in [9] and in [13] was inactive.
Turning to `CS(=O)(=O)O`, the Potency result in [1], in [2], in experiment [3], in experiment [4], in [5] and in [10] was “inactive” in each case. For the same molecule, the Potency result in [11], in [12], in [15] and in experiment [17] was “inactive” throughout. Besides, the molecule was classed as inactive in [6], in [7], in experiment [9] and in experiment [13].
On to `C=C(C)C(=O)OCCCCCCCC(C)C`, for which the Potency result in experiment [1], in experiment [2], in experiment [3], in experiment [4], in [5] and in experiment [11] was “inactive” each time. Moreover, the Potency entry in experiment [16] was “inactive”. Moreover, the molecule was classed as inactive in experiment [6], in [7] and in experiment [9]. In addition, the Potency was 0.976 µM (active) in experiment [10]; 1.09 µM (active) in [12]; 1.38 µM (active) in experiment [14]; 870 nM (active) in experiment [15]; 71.5 µM (active) in experiment [17].
In the case of `Cc1c(O)cccc1O`, the Potency result in [1], in experiment [2], in [3], in [4], in experiment [5] and in experiment [10] was “inactive” throughout. In addition, the Potency entry in experiment [11], in experiment [12], in [14], in experiment [15] and in [16] was “inactive” throughout. Moreover, the call in experiment [6], in [7], in [9] and in [13] was inactive.

The values are drawn from PubChem BioAssay (Tox21).
